SMILES strings stand for the structures. Where “and” joins values, the source holds several entries; their conditions need not be identical. Equal entries are not always repeated. Results filed as inconclusive are left out. A structure can be active in one record and inactive in another. Calls of active or inactive are those of the source. Unless noted, calls follow the shape of the dose curve; as a rule, active = well fitted curve in the direction sought with a large enough effect in the repeat runs; inconclusive = weak or mixed curves; inactive = no such curve, though single readings can be large; an effect the other way counts as inactive or inconclusive.

Test [1] addresses Progesterone receptor (Homo sapiens) (UniProt P06401). In words: qHTS assay to identify small molecule agonists of the progesterone receptor (PR) signaling pathway (AID 1346784; calls by dose curve; also: nearly all actives have a fitted effect of over 30% in size). In outline: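 PR-UAS-bla HEK 293T cells (beta-lactamase reporter under UAS) in 2% charcoal-stripped FBS, dosed with 23 nL compound after 6 hr, incubated 16hr at 37C. LiveBLAzer B/G FRET substrate added, fluorescence read after 2 hours.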
For orientation: In qHTS, concentration-response curves come from the screen itself.

Test [2] can be described thus: qHTS assay to identify small molecule antagonists of the progesterone receptor (PR) signaling pathway - cell viability counter screen (AID 1346798). Also: nearly all actives have a fitted effect of over 50% in size. Also: potency is read from the fitted curve at half-maximal effect. The method in brief: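 PR-UAS-bla HEK293T cells, 3,000/well in 2% charcoal-stripped FBS medium, dosed with compounds plus R5020 agonist and incubated 16 h at 37C. Viability then measured in the same wells by CellTiter-Glo luminescence after 30 min at RT.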

Test [3] can be described thus: qHTS assay to identify small molecule agonists of the progesterone receptor (PR) signaling pathway - cell viability counter screen (AID 1346799; calls by dose curve; also: nearly all actives have a fitted effect of over 45% in size; also: potency is read from the fitted curve at half-maximal effect). The method in brief:
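Counter screen in the PR-UAS-bla HEK293T wells (2% charcoal-stripped FBS, 16 h compound exposure at 37 C) after the bla read. CellTiter-Glo added, 30 min at room temperature, luminescence read as cell viability.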

The nature of test [4]: qHTS assay to identify small molecule antagonists of the TGF-beta/Smad signaling pathway - cell viability counter screen (AID 1346824). Also: nearly all actives have a fitted effect of over 50% in size. The method in brief:
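SBE-bla HEK 293T cells, incubated overnight, then compound plus 0.25 ng/mL TGF-beta1 (stock added) for 5 hr at 37 C. Viability was read in the same wells by CellTiter-Glo luminescence after 30 min at room temperature.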

Test [5] can be described thus: qHTS assay to identify small molecule agonists of the TGF-beta/Smad signaling pathway (AID 1346859; active = well fitted activation curve with a large enough effect in the signal ratio in the repeat runs, not every such curve was filed as active; the % refers to the signal ratio; also: series mostly up to about 77 µM). In outline: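 SBE-bla HEK293T cells plated overnight, then compound exposure for 5 h at 37 C. Beta-lactamase reporter read with LiveBLAzer B/G FRET substrate after 2 h at room temperature, fluorescence at 405 nm excitation, 460/530 nm emission.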
Test [6] concerns the target Thyrotropin-releasing hormone receptor (Homo sapiens) (UniProt P34981). Description: qHTS assay to identify small molecule antagonists of the thyrotropin-releasing hormone receptor (TRHR) signaling pathway (AID 1346877; active = well fitted inhibition curve with a large enough effect in the repeat runs, not every such curve was filed as active; also: series mostly up to about 51 µM). In outline:
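Screening used HEK293 cells engineered with TRHR, with a brief 5 min room-temperature compound exposure preceding addition of TRH to 1 nM. The read-out was kinetic calcium-dye fluorescence, concentration-response from 15 doses in triplicate.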

The target is the same in test [7]. Description: qHTS assay to identify small molecule agonists of the thyrotropin-releasing hormone receptor (TRHR) signaling pathway (AID 1346891; calls by dose curve; also: series mostly up to about 58 µM). In outline:
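HEK293 cells expressing TRHR plated 18 h at 37 C/5% CO2, calcium dye-loaded 2 h at 37 C, then compound added (agonist mode); kinetic calcium fluorescence read 3 min at 1 s intervals; 15 concentrations in triplicate.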

Test [8] in a line: Human pregnane X receptor (PXR) small molecule agonists, qHTS cell viability counter screen (AID 1346977). Also: nearly all actives have a fitted effect of over 50% in size. Also: potency is read from the fitted curve at half-maximal effect. In outline:
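PXR-Luc HepG2 cells (2,000/well, 5% charcoal-stripped FBS) preincubated 5 hr, then exposed to compounds 24 hr at 37 C. Viability read in the same wells by CellTiter-Fluor fluorescence, reagent added at 23 hr, 1 hr incubation.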

The nature of test [9]: Caspase-3/7 induction in HepG2 cells by small molecules, qHTS assay (AID 1346978). Also: nearly all actives have a fitted effect of over 15% in size. Also: potency is read from the fitted curve at half-maximal effect. In outline: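 Wild-type HepG2 cells, 2,000/well, settled 5 hr at 37 C and 5% CO2, then compound-treated for 17 hr; caspase-3/7 activity read by luminescent Caspase-Glo 3/7 after 30 min at room temperature.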
Test [10] in a line: Caspase-3/7 induction in CHO-K1 cells by small molecules, qHTS cell viability counter screen (AID 1346979). Also: nearly all actives have a fitted effect of over 35% in size. Also: potency is read from the fitted curve at half-maximal effect. The method in brief:
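Wild-type CHO-K1 cells (1,500/well) treated with compound after 5 h plating; after 16 h at 37C, viability read as CellTiter-Fluor fluorescence following 1 h reagent incubation, in the same wells as the caspase read.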

Test [11] is described as follows: Caspase-3/7 induction in CHO-K1 cells by small molecules, qHTS assay (AID 1346980). Also: nearly all actives have a fitted effect of over 15% in size. The method in brief: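 Wild-type CHO-K1 cells exposed to compounds for 17hr at 37 C, 5% CO2. Caspase-3/7 activity then measured by Caspase-Glo 3/7 luminescence after 30min at room temperature.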
Test [12] is described as follows: Caspase-3/7 induction in HepG2 cells by small molecules, qHTS cell viability counter screen (AID 1346981). Also: nearly all actives have a fitted effect of over 30% in size. Also: potency is read from the fitted curve at half-maximal effect. In outline:
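Multiplexed with the caspase-3/7 assay: HepG2 cells, 16 hr compound treatment, CellTiter-Fluor viability detection by fluorescence.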

Test [13] has as its target Nuclear receptor subfamily 1 group I member 2 (Homo sapiens) (UniProt O75469). In words: Human pregnane X receptor (PXR) small molecule agonists, qHTS assay (AID 1346982). Also: nearly all actives have a fitted effect of over 35% in size. Also: potency is read from the fitted curve at half-maximal effect. The method in brief:
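We seeded PXR-Luc HepG2 cells in assay medium containing 5% charcoal-stripped FBS, added compounds 5 hr later, incubated 24 hr, and read luminescence with ONE-Glo reagent.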

For test [14], the target named is Nuclear receptor subfamily 1 group I member 2 (Rattus norvegicus) (UniProt Q9R1A7). In words: Rat pregnane X receptor (rPXR) activation by small molecules, qHTS assay (AID 1346983). Also: nearly all actives have a fitted effect of over 20% in size. The settings on record: rPXR luciferase reporter cells, One-Glo luminescence, 24 h; max activation: stronger effect = higher value. In outline: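 Cell-based rPXR activation assay: rPXR cells, 2,000 per well, rested 5hr at 37 C, then exposed to compounds in DMSO for 24 hr at 37 C. Luciferase activity read by One-Glo luminescence after 30 min at room temperature.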
Nuclear receptor subfamily 1 group I member 2 (Rattus norvegicus), sequence (Q9R1A7 whole entry, looked up): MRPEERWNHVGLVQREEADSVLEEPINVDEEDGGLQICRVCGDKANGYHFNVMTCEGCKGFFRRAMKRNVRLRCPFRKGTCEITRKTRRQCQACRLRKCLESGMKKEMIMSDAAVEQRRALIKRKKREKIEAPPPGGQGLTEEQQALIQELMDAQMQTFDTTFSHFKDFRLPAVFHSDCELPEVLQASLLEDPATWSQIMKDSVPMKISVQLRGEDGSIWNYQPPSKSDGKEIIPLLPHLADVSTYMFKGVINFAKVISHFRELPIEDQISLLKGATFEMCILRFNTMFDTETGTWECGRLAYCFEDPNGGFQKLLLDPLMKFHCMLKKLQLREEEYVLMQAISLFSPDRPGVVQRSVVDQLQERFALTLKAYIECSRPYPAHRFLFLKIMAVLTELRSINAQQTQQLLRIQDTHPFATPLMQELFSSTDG

In test [15] the target is Nuclear receptor subfamily 1 group I member 2 (Homo sapiens) (UniProt O75469). In words: CYP3A4 induction through human pregnane X receptor (PXR) by small molecules, qHTS assay (AID 1346984). Also: nearly all actives have a fitted effect of over 40% in size. Also: potency is read from the fitted curve at half-maximal effect. In outline:
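qHTS, concentration-response format: HepG2 DPX-2 line, PXR/CYP3A4-luc. Exposure 24 h, 37C. Substrate Luciferin-IPA 3uM final, 3 h. Detection One-Glo, 30 min RT.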

The target is the same in test [16]. In words: Human pregnane X receptor (PXR) activation by small molecules, qHTS assay (AID 1346985). Also: nearly all actives have a fitted effect of over 40% in size. The method in brief: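 DPX-2 cells (HepG2 co-transfected with a PXR response element and a CYP3A4-promoter luciferase construct) were seeded at 2,000 per well, rested 5 hr at 37C, then exposed to DMSO-dissolved compounds for 24 hr. Activation was read as luciferase luminescence.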

Test [17] has as its target Cytochrome P450 2C19 (Homo sapiens) (UniProt P33261). Description: Cytochrome P450 Family 2 Subfamily C Member 19 (CYP2C19) small molecule antagonists: luciferase reporter qHTS assay (AID 1671197). Also: nearly all actives have a fitted effect of over 65% in size. Also: potency is read from the fitted curve at half-maximal effect. In outline: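 Enzyme-substrate mix with proluciferin substrate (P450-Glo CYP2C19 system) preincubated with compounds 10 min at room temperature; NADPH regeneration solution added, 37C for 1 h; detection reagent stops reaction, luminescence read after 20 min. Ketoconazole positive control.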

Test [18] in a line: qHTS assay to identify small molecule agonists of the TGF-beta/Smad signaling pathway - cell viability counter screen (AID 1346829). Also: top concentration of the series differs between compounds; nearly all actives have a fitted effect of over 45% in size. The method in brief:
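CellTiter-Glo luminescence readout; SBE-bla HEK 293T cells, overnight plating, compound 5 hr at 37 C/5% CO2, then bla substrate 2 hr RT, then CellTiter-Glo 30 min RT.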

Test [19] deals with Cytochrome P450 2D6 (Homo sapiens) (UniProt P10635). Description: Cytochrome P450 Family 2 Subfamily D Member 6 (CYP2D6) small molecule antagonists: luciferase reporter qHTS assay (AID 1671196). Also: nearly all actives have a fitted effect of over 50% in size. Also: potency is read from the fitted curve at half-maximal effect. In outline:
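Luminescence (RLU), read 20 min after detection reagent, indicated CYP2D6 conversion of proluciferin to luciferin during a 1 h NADPH-dependent reaction at room temperature.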

In test [20] the target is Progesterone receptor (Homo sapiens) (UniProt P06401). Description: qHTS assay to identify small molecule antagonists of the progesterone receptor (PR) signaling pathway (AID 1346795; active = well fitted inhibition curve with a large enough effect in the signal ratio in the repeat runs, not every such curve was filed as active; the % refers to the signal ratio). The method in brief:
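PR-UAS-bla HEK293T cells with beta-lactamase reporter under UAS control, in 2% charcoal-stripped FBS, treated with compounds plus 1 nM promegestone (R5020, final) for 16 hr at 37C. Read-out: FRET beta-lactamase substrate fluorescence after 2 hr at room temperature.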
% is scaled to controls: 0 for no effect and ±100 for the full control effect.

Cytochrome P450 2C19 (Homo sapiens), sequence (P33261 whole entry, looked up): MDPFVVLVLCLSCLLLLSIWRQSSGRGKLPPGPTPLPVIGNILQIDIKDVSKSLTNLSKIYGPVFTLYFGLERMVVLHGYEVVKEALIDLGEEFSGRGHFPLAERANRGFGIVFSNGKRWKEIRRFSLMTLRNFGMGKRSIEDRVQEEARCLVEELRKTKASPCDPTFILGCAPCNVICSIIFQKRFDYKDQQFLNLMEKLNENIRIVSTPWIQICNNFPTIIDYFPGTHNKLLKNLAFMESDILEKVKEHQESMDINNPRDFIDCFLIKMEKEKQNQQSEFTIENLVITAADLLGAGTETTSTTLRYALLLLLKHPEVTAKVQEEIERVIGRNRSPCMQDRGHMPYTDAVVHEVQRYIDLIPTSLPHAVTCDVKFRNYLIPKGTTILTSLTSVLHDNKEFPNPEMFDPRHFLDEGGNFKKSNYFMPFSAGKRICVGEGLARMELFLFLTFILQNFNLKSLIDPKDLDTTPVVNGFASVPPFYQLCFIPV
Cytochrome P450 2D6 (Homo sapiens), sequence (P10635 whole entry, looked up): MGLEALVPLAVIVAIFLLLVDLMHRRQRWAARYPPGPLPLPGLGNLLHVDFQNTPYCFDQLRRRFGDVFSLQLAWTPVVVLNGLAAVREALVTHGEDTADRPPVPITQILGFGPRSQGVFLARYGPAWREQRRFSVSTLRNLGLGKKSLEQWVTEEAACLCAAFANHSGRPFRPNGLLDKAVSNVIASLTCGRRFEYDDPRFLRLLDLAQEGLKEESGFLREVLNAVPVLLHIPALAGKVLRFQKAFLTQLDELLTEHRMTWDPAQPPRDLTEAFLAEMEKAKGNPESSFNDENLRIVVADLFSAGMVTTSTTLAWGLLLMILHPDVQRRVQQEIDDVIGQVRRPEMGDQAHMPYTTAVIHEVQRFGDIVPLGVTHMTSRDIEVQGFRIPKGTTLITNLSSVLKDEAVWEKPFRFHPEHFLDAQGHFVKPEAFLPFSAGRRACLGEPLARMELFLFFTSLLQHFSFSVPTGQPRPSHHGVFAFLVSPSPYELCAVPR
Progesterone receptor (Homo sapiens), sequence (P06401 whole entry, looked up): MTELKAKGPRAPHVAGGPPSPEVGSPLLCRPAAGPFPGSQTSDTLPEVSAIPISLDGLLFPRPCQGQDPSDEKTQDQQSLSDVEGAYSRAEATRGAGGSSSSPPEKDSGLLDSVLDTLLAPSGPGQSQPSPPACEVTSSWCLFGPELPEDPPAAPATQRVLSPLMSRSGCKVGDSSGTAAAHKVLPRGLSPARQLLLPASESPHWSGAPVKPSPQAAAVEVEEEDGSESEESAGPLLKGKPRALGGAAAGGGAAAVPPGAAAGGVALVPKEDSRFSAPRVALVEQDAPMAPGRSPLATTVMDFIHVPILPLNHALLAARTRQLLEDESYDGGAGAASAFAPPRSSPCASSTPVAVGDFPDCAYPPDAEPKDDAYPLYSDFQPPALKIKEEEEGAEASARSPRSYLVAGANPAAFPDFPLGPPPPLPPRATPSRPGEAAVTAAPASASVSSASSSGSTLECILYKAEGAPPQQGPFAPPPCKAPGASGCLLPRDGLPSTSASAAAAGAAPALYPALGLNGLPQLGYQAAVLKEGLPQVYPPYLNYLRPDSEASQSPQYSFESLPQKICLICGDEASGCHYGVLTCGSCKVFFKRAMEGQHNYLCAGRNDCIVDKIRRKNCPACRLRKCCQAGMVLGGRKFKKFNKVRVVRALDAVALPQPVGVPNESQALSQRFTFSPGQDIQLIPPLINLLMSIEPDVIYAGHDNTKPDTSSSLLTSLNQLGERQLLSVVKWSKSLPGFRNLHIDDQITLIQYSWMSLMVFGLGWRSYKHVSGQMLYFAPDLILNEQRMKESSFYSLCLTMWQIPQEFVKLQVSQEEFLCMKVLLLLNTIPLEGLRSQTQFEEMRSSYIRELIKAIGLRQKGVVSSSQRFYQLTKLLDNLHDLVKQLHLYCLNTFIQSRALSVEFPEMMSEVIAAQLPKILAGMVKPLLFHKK
Nuclear receptor subfamily 1 group I member 2 (Homo sapiens), sequence (O75469 whole entry, looked up): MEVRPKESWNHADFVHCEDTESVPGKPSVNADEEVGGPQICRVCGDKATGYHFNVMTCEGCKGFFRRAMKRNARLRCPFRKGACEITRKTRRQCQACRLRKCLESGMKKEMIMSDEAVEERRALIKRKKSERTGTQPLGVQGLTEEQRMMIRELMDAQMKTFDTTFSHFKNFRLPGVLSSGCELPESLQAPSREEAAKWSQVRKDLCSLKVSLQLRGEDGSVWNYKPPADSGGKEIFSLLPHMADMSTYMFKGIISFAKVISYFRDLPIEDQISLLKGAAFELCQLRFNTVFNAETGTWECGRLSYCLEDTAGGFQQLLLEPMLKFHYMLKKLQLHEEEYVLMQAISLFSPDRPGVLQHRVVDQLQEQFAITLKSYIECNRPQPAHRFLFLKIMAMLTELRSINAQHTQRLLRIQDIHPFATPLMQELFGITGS
Thyrotropin-releasing hormone receptor (Homo sapiens), sequence (P34981 whole entry, looked up): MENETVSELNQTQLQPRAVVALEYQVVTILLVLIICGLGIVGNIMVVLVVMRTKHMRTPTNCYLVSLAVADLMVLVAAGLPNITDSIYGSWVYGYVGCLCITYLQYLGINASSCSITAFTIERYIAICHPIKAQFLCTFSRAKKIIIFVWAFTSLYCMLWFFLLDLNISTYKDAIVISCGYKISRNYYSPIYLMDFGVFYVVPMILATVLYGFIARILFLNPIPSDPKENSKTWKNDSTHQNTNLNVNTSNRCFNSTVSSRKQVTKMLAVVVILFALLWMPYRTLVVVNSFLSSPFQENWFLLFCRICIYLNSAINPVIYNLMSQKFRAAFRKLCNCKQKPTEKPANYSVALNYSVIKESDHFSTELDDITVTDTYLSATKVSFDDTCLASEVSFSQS

As to `CN(C)C(=S)SC(=S)N(C)C`, the Potency entry in test [1], in [4], in test [6], in test [7], in test [11] and in [15] was “inactive” in each case. Besides, the Potency was 994 nM (active) and 969 nM (active) and 750 nM (active) in test [2]; 2.22 µM (active) and 1.22 µM (active) and 266 nM (active) in test [3]; 7.08 µM (active) and 545 nM (active) and 2.66 µM (active) in [8]; 4.98 µM (active) and 770 nM (active) and 3.76 µM (active) in test [9]; 1.4 µM (active) and 433 nM (active) and 2.11 µM (active) in [10]; 30.6 µM (active) in test [12]. In addition, the Potency in [13] is 1.98 µM (active) and inactive; in [17] it was 16.3 µM (active) and 20 µM (active) and 7.76 µM (active). The compound was classed as inactive in [5] and in [16]. Further, the max activation in test [14] is -4.94% (inactive).

Turning to `CC(C)c1c(C(=O)Nc2ccccc2)c(-c2ccccc2)c(-c2ccc(F)cc2)n1CC[C@@H](O)C[C@@H](O)CC(=O)O`, the Potency in test [2] was 6.41 µM (active); in test [3], 1.48 µM (active) and 227 nM (active) and 2.11 µM (active); in test [9] it was 26.3 µM (active). Moreover, the Potency entry in test [4], in test [6], in test [7], in [8], in test [11] and in test [12] was “inactive” throughout. Also, in [5], the outcome was inactive.

For the compound `Oc1ccccc1`, the Potency entry in [2], in [3], in [4], in [18], in test [8] and in test [9] was “inactive” each time. Also, the Potency result in test [10] and in test [12] was “inactive” each time. Also, the compound was classed as inactive in test [5].

As for `O=C(O)CC(O)C(=O)O` (stereo not drawn), the Potency entry in test [2], in [3], in [4], in test [6], in test [7] and in test [8] was “inactive” in each case. Besides, the Potency result in test [10], in test [12], in test [13] and in test [19] was “inactive” throughout. For the same compound, the result in [5] and in test [16] was inactive. For the same compound, the max activation in [14] is -2.6% (inactive).

On to `COc1ccc2c(c1)c(CC(=O)O)c(C)n2C(=O)c1ccc(Cl)cc1`, for which the Potency result in [1], in test [20], in [2], in test [3], in test [4] and in test [8] was “inactive” throughout. Also, the Potency result in test [11], in test [13] and in test [17] was “inactive” each time. For the same compound, the Potency in [10] was 61.5 µM (active); in test [19], 35.8 µM (active) and inactive.

With `CCN(Cc1c(F)cccc1Cl)c1c([N+](=O)[O-])cc(C(F)(F)F)cc1[N+](=O)[O-]`, the Potency entry in test [1], in [4], in test [6], in test [7], in [8] and in test [12] was “inactive” in each case. The Potency result in [19] is “inactive”. Moreover, the Potency is 21.7 µM (active) in test [2]; 8.63 µM (active) in [3]; 54.5 µM (active) in test [10]; 8.63 µM (active) in test [13]; 2.24 µM (active) in test [17]. Moreover, the compound was classed as inactive in [5].

Turning to `NC(=O)n1c(O)c(C(=O)c2cccs2)c2cc(Cl)ccc21`, the Potency result in test [1], in test [4], in test [18], in [6], in test [7] and in [9] was “inactive” in each case. The Potency result in [19] was “inactive”. In addition, in [5], the result was inactive. Also, the max activation in test [14] is 4.95% (inactive). Besides, the Potency in [15] is 28.2 µM (active).

With `CN[C@H]1CC[C@@H](c2ccc(Cl)c(Cl)c2)c2ccccc21`, the Potency entry in test [1], in test [3] and in test [4] was “inactive” throughout. In addition, in test [5], the outcome was inactive. For the same compound, the Potency in [8] was 29.8 µM (active); in test [10], 29.8 µM (active); in test [12], 29.8 µM (active); in test [19], 1.55 µM (active); in test [17], 3.89 µM (active). Also, the max activation in test [14] was 8.99% (inactive).

The record behind these values is PubChem BioAssay (Tox21).
